Test [1] in a line: qHTS for differential inhibitors of proliferation of Plasmodium falciparum line 7G8 (AID 1815).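 Further: parasite growth measured after three days of incubation.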 Further: potency means the concentration at half of the fitted maximal effect. Background: qHTS replaces the single test concentration by a dilution series.
The nature of test [2]: qHTS for differential inhibitors of proliferation of Plasmodium falciparum line GB4 (AID 1816).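 Further: parasite growth measured after 72 h incubation.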 Further: potency means the concentration at half of the fitted maximal effect. As to conditions: Potency: Plasmodium falciparum GB4 proliferation inhibition.
Test [3] in a line: qHTS for differential inhibitors of proliferation of Plasmodium falciparum line 3D7 (AID 1876). Further: potency means the concentration at half of the fitted maximal effect.
Test [4] can be described thus: qHTS for differential inhibitors of proliferation of Plasmodium falciparum line D10 (AID 1877).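 Further: parasites grown with compound for 72 h before DNA staining.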 Further: potency means the concentration at half of the fitted maximal effect.
Test [5] is described as follows: qHTS for differential inhibitors of proliferation of Plasmodium falciparum line Dd2 (AID 1882). Further: nearly all actives have a fitted effect of over 65% in size. Further: potency means the concentration at half of the fitted maximal effect. The following applies: Potency: Plasmodium falciparum Dd2 proliferation inhibition. In outline:
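SYBR Green I DNA fluorescence read-out, ex 485/em 535 nm. Signals were normalized to 0.29 uM artemisinin and DMSO wells, then corrected using vehicle-only plates flanking each stack. Parasite growth ran 72 h in erythrocytes before lysis.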

The nature of test [6]: qHTS for differential inhibitors of proliferation of Plasmodium falciparum line HB3 (AID 1886).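 Further: parasites grown with compound for 72 h before SYBR Green readout.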 Further: potency means the concentration at half of the fitted maximal effect. As to conditions: Potency: Plasmodium falciparum HB3 proliferation inhibition.
Test [7] in a line: qHTS for differential inhibitors of proliferation of Plasmodium falciparum line W2 (AID 1883).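 Further: parasites grown with compound for 72 h before lysis and staining.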 Further: potency means the concentration at half of the fitted maximal effect. As to conditions: Potency: Plasmodium falciparum W2 proliferation inhibition.
Test [8] in a line: qHTS Assay for Modulators of Human Peripheral Myelin Protein 22 (PMP22) Expression/Activity (AID 1967; active means well fitted curve in the direction sought with a large enough effect in the signal ratio; the % refers to the signal ratio). In outline:
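Engineered MSC80 cells, Pmp22-promoter green and EF-alpha red luciferase reporters; 24h compound treatment at 37 °C. Concentration-response fits on green, red and ratio signals, each overlap-corrected, with %Activity normalized to untreated wells.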

A short description of test [9]: qHTS Assay for Identification of Small Molecule Inducers of Hypoxia Response (AID 2120; active means well fitted curve in the direction sought with a large enough effect in the signal ratio, with a control signal flat, not every such curve was filed as active; the % refers to the signal ratio). A digest of the protocol: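 Induction of beta-lactamase reporter activity was measured in CellSensor HRE-bla ME-180 cells after 17 h compound treatment at 37 degrees C, using CCF4 substrate and the 460nm/530nm emission ratio to derive AC50 values.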

Records with an inconclusive call do not appear. The source made the active and inactive calls. Unless noted, the call rests on the fitted dose curve; in most records, active means well fitted curve in the direction sought with a large enough effect; inconclusive means small, poorly fitted or top-dose-only effect, or another doubt; inactive means no such curve, though single readings can be large; an effect the other way counts as inactive or inconclusive.

Results on seven molecules are retold here after PubChem BioAssay (NCATS).

`CO[C@@]1(NC(=O)CSCC#N)C(=O)N2C(C(=O)O)=C(CSc3nnnn3C)CS[C@@H]21`: the Potency result in test [1], in test [2], in test [3], in [4], in test [5] and in [6] was “inactive” throughout.
In the case of `C#CCN(C)CCCOc1ccc(Cl)cc1Cl`, the Potency entry in [3], in test [4], in test [5] and in [6] was “inactive” throughout. Also, the Potency in test [7] was 11.2 µM (active). The molecule was called inactive in test [8].
`CCN(Cc1ccncc1)C(=O)C(CO)c1ccccc1` (stereo not given): the Potency entry in test [1], in [2], in test [3], in [4], in test [5] and in [7] was “inactive” throughout. In addition, the Potency result in test [6] was “inactive”. Further, in test [8], the outcome was inactive.
On to `CCCCOCCOCCOCc1cc2c(cc1CCC)OCO2`, for which, in test [9], the result was inactive.
For the molecule `C(=C\c1ccccc1)/CN1CCN(C(c2ccccc2)c2ccccc2)CC1`, the Potency in test [1] was 3.98 µM (active); in test [2] it was 8.91 µM (active); in [5], 11.2 µM (active); in [6] it was 11.2 µM (active).
On to `CCC(=O)c1ccc2c(c1)N(CCCN(C)C)c1ccccc1S2`, for which the Potency in [1] is 8.91 µM (active); in test [2], 11.2 µM (active); in test [3] it was 10 µM (active); in test [4], 17.8 µM (active); in [7], 5.01 µM (active); in test [6] it was 11.2 µM (active).
With `CCCCNc1ccc(C(=O)OCCN(C)C)cc1`, the Potency entry in test [1], in test [5], in test [7] and in [6] was “inactive” throughout.
